The source of these data is PubChem BioAssay (NCATS).

Test [1] has as its target Aldehyde dehydrogenase, mitochondrial (Homo sapiens) (UniProt P05091). The test can be described thus: qHTS for Inhibitors of the Aldehyde Dehydrogenase Family (ALDH2) Confirmatory screens (AID 2061303; active = well fitted inhibition curve with a large enough effect; title and protocol of this record describe different tests; also: nearly all actives have a fitted effect of over 45% in size; also: potency is read from the fitted curve at half-maximal effect).
Test [2] is described as follows: qHTS for Inhibitors of the Aldehyde Dehydrogenase Family (ALDH1A2, ALDH1A3, ALDH2, ALDH3A1) (AID 2061307; also: nearly all actives have a fitted effect of over 50% in size; as to Potency: test system not described further here; potency is read from the fitted curve at half-maximal effect). (In general: qHTS replaces the single test concentration by a dilution series.)
In test [3] the target is Aldehyde dehydrogenase, mitochondrial (Homo sapiens) (UniProt P05091). The test can be described thus: qHTS for Inhibitors of the Aldehyde Dehydrogenase Family (ALDH2) Primary screen (AID 2061308). Also: nearly all actives have a fitted effect of over 55% in size. Also: potency is read from the fitted curve at half-maximal effect.
For test [4], the target named is Retinaldehyde dehydrogenase 3 (Homo sapiens) (UniProt P47895). In words: qHTS for Inhibitors of the Aldehyde Dehydrogenase Family (ALDH1A3) Confirmatory screens (AID 2061311). Also: nearly all actives have a fitted effect of over 60% in size. Also: potency is read from the fitted curve at half-maximal effect.
Test [5] concerns the target Retinal dehydrogenase 2 (Homo sapiens) (UniProt O94788). The test can be described thus: qHTS for Inhibitors of the Aldehyde Dehydrogenase Family (ALDH1A2) Confirmation screens (AID 2061314). Also: nearly all actives have a fitted effect of over 65% in size. Also: potency is read from the fitted curve at half-maximal effect.
Test [6] addresses Retinaldehyde dehydrogenase 3 (Homo sapiens) (UniProt P47895). The test can be described thus: qHTS for Inhibitors of the Aldehyde Dehydrogenase Family (ALDH1A3) Primary screen (AID 2061315).
Test [7] concerns the target Aldehyde dehydrogenase 1A1 (Homo sapiens) (UniProt P00352). In words: qHTS for Inhibitors of the Aldehyde Dehydrogenase Family (ALDH1A1) Confirmatory screens (AID 2061316). Also: nearly all actives have a fitted effect of over 65% in size. Also: potency is read from the fitted curve at half-maximal effect.

Records with an inconclusive call do not appear. The source made the active and inactive calls. Unless noted, calls follow the shape of the dose curve; as a rule, active = well fitted curve in the direction sought with a large enough effect; inconclusive = small, poorly fitted or top-dose-only effect, or another doubt; inactive = no such curve, though single readings can be large; an effect the other way counts as inactive or inconclusive.

Take `Fc1ccc(CSc2nc3ncc(Br)cc3[nH]2)cc1`: the Potency result in test [1], in test [2], in test [3], in test [4], in test [5] and in test [6] was “inactive” throughout. Also, the Potency result in test [7] is “inactive”.

With `CC(C)(C)c1ccc(SC2=NS(=O)(=O)c3ccccc32)cc1`, the Potency result in test [1], in test [2], in test [3], in test [4], in test [6] and in test [7] was “inactive” throughout. Moreover, the Potency in test [5] was 12.7 µM (active).

For `O=C(Nc1ccc(F)c(C(F)(F)F)c1)Nc1nnc(C2CCCCC2)s1`, the Potency entry in test [1], in test [2], in test [4], in test [5] and in test [6] was “inactive” each time. Further, the Potency in test [3] is 8.91 µM (active).

Consider `COc1cc(CNc2ncnc3ccc(-c4c(C)noc4C)cc23)cc(OC)c1OC`, for which the Potency result in test [1], in test [2], in test [3], in test [4], in test [5] and in test [6] was “inactive” in each case.

Regarding `Cc1ccc2nc3sc(C(=O)NCc4ccco4)cc3cc2c1`, the Potency in test [1] is 12.7 µM (active); in test [2], 11.3 µM (active); in test [4], 10.1 µM (active); in test [5], 7.12 µM (active); in test [7] it was 7.12 µM (active). In addition, the Potency entry in test [3] and in test [6] was “inactive” each time.

Regarding `Cc1ccccc1C[C@H](C(=O)O)N1C(=O)c2ccc(C(=O)O)cc2C1=O`, the Potency result in test [1], in test [2], in test [3], in test [4], in test [5] and in test [6] was “inactive” each time. In test [7], the Potency result is “inactive”.

Consider `O=C(C1CCN(c2nc(-c3ccc(Br)cc3)cs2)CC1)N1CCNCC1`, for which the Potency result in test [1], in test [2], in test [3], in test [4], in test [5] and in test [6] was “inactive” in each case. Moreover, the Potency in test [7] is 25.2 µM (active).

`O=C1NC(=O)/C(=C/c2cccn2-c2ccc(P(O)O)cc2)N1`: the Potency entry in test [1], in test [2], in test [3], in test [4], in test [5] and in test [6] was “inactive” each time. Further, the Potency result in test [7] is “inactive”.

Take `CCc1nnc(-c2cnn(C)c2N)n1CCCn1ccnc1`: the Potency result in test [1], in test [2], in test [3], in test [4], in test [5] and in test [6] was “inactive” in each case. The Potency result in test [7] is “inactive”.

Regarding `COc1ccc(C2=Nn3c(nnc3-c3cccc(OC)c3OC)SC2)cc1`, the Potency result in test [1], in test [2], in test [3], in test [4], in test [5] and in test [6] was “inactive” each time. Moreover, the Potency result in test [7] was “inactive”.
